Experimental data: PubChem BioAssay (EPA / NIEHS)
Inconclusive results are not listed. Active and inactive are the calls of the source. How the source made its calls, unless noted: active means hit-call score of the fitted dose curve at least 0.9, where 1 is the maximum; inactive means score below 0.9.

What was measured:
[1] = target: Myc proto-oncogene protein (Homo sapiens) (UniProt P01106); experiment: ATG_Myc_CIS: Attagene CIS-FACTORIAL HepG2 Assay for human Myelocytomatosis (Myc) Proto-Oncogene Transcription Factor (AID 2282990); conditions: HepG2, Attagene cis-reporter transcription factor activity; actives raise or lower the signal
Chain of Myc proto-oncogene protein (Homo sapiens) (P01106 whole entry, looked up, the tested form may be a part): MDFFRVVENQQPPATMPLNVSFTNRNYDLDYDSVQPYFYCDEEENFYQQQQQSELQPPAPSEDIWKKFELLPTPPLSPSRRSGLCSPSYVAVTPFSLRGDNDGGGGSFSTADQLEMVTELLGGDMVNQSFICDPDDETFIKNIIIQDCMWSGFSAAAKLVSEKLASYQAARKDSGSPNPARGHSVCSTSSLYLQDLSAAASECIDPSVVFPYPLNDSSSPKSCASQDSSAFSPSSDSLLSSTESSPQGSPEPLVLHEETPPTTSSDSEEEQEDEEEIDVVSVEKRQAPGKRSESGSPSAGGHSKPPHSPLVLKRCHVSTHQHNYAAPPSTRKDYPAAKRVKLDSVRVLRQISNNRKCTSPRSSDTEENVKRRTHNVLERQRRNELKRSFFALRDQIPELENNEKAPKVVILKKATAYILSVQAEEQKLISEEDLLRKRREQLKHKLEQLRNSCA
Method in brief: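 After 24 h chemical treatment of HepG2 cells carrying multiplexed cis-regulated reporter constructs, reporter transcripts quantified by RT-PCR and capillary electrophoresis of fluorescent fragments. Gain or loss fitted against DMSO baseline.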

[2] = ATG_NF_kB_CIS: Attagene CIS-FACTORIAL HepG2 Assay for human Nuclear Factor Kappa B (NF-kB) (AID 2282991); conditions: HepG2 Attagene cis-factorial NF-kB reporter mRNA; actives raise or lower the signal
Method in brief: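 HepG2 cells transfected with cis-promoter-driven reporter units, so endogenous transcription factor activity is measured. Reporter mRNA quantified 24 h after dosing by RT-PCR and capillary electrophoresis, with bidirectional fitting against DMSO.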

[3] = ATG_NRF2_ARE_CIS: Attagene CIS-FACTORIAL HepG2 Assay for human Nuclear Factor Erythroid 2 Related Factor 2 (NFR2) response to Antioxidant Response Elements (ARE) (AID 2282992); conditions: HepG2 Attagene ARE/NRF2 reporter, transcription factor activity; actives raise or lower the signal;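 on AC50: reporter mRNA level measured by RT-PCR and capillary electrophoresis fluorescence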
Method in brief: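 HepG2 cells transiently transfected with multiplexed cis-regulated reporter transcription units measure endogenous transcription factor activity. Reporter mRNA at 24 h is quantified by RT-PCR, fluorescent labelling and capillary electrophoresis, with bidirectional fitting relative to DMSO.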

[4] = target: Cellular tumor antigen p53 (Homo sapiens) (UniProt P04637); experiment: ATG_p53_CIS: Attagene CIS-FACTORIAL HepG2 Assay for human p53 Transcription Factor (AID 2282994); conditions: HepG2 p53 cis-element reporter, Attagene mRNA; actives raise or lower the signal
Chain of Cellular tumor antigen p53 (Homo sapiens) (P04637 whole entry, looked up): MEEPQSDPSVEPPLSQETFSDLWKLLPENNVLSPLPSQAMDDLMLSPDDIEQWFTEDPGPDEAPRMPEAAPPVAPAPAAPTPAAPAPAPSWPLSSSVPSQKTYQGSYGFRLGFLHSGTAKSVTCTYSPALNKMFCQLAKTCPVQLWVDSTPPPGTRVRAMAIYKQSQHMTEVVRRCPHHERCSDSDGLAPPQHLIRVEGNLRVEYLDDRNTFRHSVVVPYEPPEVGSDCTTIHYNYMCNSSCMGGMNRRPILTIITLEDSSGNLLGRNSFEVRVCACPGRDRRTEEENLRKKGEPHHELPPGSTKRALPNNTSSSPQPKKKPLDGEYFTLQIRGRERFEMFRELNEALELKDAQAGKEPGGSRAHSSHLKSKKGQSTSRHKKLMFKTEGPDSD
Method in brief: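 HepG2 cells transiently transfected with multiplexed cis-regulated reporter transcription units read endogenous TF activity. After 24 h compound exposure, reporter mRNA was quantified by RT-PCR, fluorescent labelling, HpaI digestion and capillary electrophoresis; bidirectional fits versus DMSO baseline.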

[5] = target: human Peroxisome Proliferator-activated Receptor alpha (PPARa), PPARA (gene 5465) (UniProt Q07869); experiment: ATG_PPARa_TRANS: Attagene TRANS-FACTORIAL HepG2 Assay for human Peroxisome Proliferator-activated Receptor alpha (PPARa) (AID 2283001; active means hit-call score of the fitted dose curve at least 0.9, where 1 is the maximum)
Chain of human Peroxisome Proliferator-activated Receptor alpha (PPARa), PPARA (gene 5465) (Q07869 whole entry, looked up, the tested form may be a part): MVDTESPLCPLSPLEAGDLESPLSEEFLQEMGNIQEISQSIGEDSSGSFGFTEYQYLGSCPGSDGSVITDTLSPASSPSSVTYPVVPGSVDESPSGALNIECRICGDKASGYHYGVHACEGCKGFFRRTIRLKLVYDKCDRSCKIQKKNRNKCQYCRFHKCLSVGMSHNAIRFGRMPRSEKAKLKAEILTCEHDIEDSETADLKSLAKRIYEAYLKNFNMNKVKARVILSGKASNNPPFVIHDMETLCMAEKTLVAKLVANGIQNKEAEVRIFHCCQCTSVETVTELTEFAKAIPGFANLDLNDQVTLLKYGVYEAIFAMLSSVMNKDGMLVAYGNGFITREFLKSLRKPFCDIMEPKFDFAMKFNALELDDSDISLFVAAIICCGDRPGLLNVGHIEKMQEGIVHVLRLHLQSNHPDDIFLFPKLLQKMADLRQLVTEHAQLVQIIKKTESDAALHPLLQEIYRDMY
Method in brief: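 Read-out is fluorescence of reporter cDNA fragments resolved by capillary electrophoresis after RT-PCR. Human HepG2 liver cells carried transfected PPARa-Gal4 chimera and GAL4-UAS reporter units, treated 24 h; activity scored as increase over DMSO.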

[6] = target: human Peroxisome Proliferator-activated Receptor delta (PPARd), PPARD (gene 5467) (UniProt Q03181); experiment: ATG_PPARd_TRANS: Attagene TRANS-FACTORIAL HepG2 Assay for human Peroxisome Proliferator-activated Receptor delta (PPARd) (AID 2283002; active means hit-call score of the fitted dose curve at least 0.9, where 1 is the maximum)
Chain of human Peroxisome Proliferator-activated Receptor delta (PPARd), PPARD (gene 5467) (Q03181 whole entry, looked up, the tested form may be a part): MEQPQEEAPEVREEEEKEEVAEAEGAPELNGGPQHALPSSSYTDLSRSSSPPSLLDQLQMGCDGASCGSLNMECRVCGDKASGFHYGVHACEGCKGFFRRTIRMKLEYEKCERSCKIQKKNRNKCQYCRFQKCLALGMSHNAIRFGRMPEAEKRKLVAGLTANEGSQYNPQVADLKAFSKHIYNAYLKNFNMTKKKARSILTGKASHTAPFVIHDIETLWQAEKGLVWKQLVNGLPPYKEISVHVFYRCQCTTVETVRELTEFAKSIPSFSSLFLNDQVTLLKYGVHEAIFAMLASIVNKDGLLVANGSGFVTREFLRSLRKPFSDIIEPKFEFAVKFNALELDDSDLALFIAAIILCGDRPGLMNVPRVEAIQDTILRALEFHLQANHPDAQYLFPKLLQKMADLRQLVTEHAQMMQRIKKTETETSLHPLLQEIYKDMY
Method in brief: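 Read-out is induced reporter mRNA, quantified by RT-PCR with fluorescent labelling and capillary electrophoresis after 24 h dosing. Cells are HepG2 transiently carrying multiple GAL4-UAS reporter units driven by exogenous NR-GAL4 chimeras; DMSO serves as baseline.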

[7] = target: human Retinoic Acid Receptor beta (RARb), RARB (gene 5915) (UniProt P10826); experiment: ATG_RARb_TRANS: Attagene TRANS-FACTORIAL HepG2 Assay for human Retinoic Acid Receptor beta (AID 2283004; active means hit-call score of the fitted dose curve at least 0.9, where 1 is the maximum)
Chain of human Retinoic Acid Receptor beta (RARb), RARB (gene 5915) (P10826 whole entry, looked up, the tested form may be a part): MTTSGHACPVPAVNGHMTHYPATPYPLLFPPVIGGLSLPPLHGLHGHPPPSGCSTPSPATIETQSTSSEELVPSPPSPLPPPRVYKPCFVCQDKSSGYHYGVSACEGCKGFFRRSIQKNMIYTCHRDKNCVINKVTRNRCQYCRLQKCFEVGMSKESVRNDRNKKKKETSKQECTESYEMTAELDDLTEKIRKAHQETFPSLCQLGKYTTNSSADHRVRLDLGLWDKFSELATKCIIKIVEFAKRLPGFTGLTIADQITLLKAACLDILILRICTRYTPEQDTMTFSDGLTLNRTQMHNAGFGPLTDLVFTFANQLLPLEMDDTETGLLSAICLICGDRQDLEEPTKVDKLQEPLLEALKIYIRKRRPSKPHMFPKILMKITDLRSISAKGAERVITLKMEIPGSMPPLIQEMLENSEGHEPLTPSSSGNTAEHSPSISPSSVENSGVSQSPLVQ
Method in brief: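 HepG2, transient MRTU transfection, NR–Gal4 chimera, 24 h treatment; RT-PCR plus CE fluorescence detection of reporter mRNA; gain of signal vs DMSO.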

[8] = target: Peroxisome proliferator-activated receptor gamma (Homo sapiens) (UniProt P37231); experiment: ATG_PPARg_TRANS: Attagene TRANS-FACTORIAL HepG2 Assay for human Peroxisome Proliferator-activated Receptor-gamma (PPARg) (AID 2283007; active means hit-call score of the fitted dose curve at least 0.9, where 1 is the maximum)
Chain of Peroxisome proliferator-activated receptor gamma (Homo sapiens) (P37231 whole entry, looked up, the tested form may be a part): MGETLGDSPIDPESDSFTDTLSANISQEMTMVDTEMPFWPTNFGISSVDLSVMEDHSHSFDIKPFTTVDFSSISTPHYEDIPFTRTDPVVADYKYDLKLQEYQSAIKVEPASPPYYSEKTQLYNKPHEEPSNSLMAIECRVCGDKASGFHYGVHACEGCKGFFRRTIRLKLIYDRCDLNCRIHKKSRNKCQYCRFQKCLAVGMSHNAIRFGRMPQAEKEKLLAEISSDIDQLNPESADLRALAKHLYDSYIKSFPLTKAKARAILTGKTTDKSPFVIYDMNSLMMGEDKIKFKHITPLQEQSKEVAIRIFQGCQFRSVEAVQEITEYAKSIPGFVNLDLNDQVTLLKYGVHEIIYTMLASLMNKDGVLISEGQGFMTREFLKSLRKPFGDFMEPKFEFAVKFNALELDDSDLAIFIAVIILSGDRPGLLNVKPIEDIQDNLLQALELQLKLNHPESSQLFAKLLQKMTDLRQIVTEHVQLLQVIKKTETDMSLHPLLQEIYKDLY
Method in brief: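 HepG2 cells are transiently transfected with GAL4-UAS reporter units driven by chimeric NR-Gal4 fusions and dosed for 24 h. Reporter mRNA is quantified by RT-PCR, 6-FAM labelling, HpaI digestion and capillary electrophoresis. Induction is scored against DMSO.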

[9] = target: human Retinoic Acid Receptor gamma (RARg), RARG (gene 5916) (UniProt P13631); experiment: ATG_RARg_TRANS: Attagene TRANS-FACTORIAL HepG2 Assay for human Retinoic Acid Receptor gamma (RARg) (AID 2283009; active means hit-call score of the fitted dose curve at least 0.9, where 1 is the maximum)
Chain of human Retinoic Acid Receptor gamma (RARg), RARG (gene 5916) (P13631 whole entry, looked up, the tested form may be a part): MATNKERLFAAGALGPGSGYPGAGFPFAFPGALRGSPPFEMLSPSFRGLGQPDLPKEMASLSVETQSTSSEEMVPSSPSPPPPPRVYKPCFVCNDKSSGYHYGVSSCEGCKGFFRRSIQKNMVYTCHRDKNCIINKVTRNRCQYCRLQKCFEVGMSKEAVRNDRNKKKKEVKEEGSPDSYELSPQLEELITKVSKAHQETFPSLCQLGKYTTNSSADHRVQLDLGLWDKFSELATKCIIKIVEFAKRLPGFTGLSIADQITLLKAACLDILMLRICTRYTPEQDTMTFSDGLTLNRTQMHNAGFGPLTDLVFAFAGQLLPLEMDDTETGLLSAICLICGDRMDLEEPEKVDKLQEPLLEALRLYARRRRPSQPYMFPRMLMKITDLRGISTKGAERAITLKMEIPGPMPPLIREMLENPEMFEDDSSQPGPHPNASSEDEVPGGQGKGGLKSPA
Method in brief: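 HepG2 transiently transfected with GAL4-UAS reporter units and chimeric NR-Gal4 constructs; 24 h compound exposure. Reporter mRNA quantified by RT-PCR, FAM labeling, HpaI digestion and capillary electrophoresis; gain-of-signal versus DMSO.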

[10] = target: human RAR-related Orphan Receptor beta (RORb), RORB (gene 6096) (UniProt Q92753); experiment: ATG_RORb_TRANS: Attagene TRANS-FACTORIAL HepG2 Assay for human RAR-related Orphan Receptor beta (RORb) (AID 2283010; active means hit-call score of the fitted dose curve at least 0.9, where 1 is the maximum)
Chain of human RAR-related Orphan Receptor beta (RORb), RORB (gene 6096) (Q92753 whole entry, looked up, the tested form may be a part): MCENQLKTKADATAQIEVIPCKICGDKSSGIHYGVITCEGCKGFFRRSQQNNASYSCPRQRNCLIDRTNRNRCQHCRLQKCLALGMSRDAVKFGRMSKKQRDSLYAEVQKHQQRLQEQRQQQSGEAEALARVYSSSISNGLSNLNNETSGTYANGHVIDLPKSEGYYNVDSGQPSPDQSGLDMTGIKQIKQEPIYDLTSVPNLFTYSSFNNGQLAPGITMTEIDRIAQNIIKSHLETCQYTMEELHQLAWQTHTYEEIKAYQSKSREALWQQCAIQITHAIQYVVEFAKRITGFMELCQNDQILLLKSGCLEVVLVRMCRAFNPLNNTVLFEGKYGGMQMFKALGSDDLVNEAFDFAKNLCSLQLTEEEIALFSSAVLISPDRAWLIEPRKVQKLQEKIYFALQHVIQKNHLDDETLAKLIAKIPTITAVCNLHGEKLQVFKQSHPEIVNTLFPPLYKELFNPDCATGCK
Method in brief: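 HepG2 cells transiently transfected with GAL4-UAS reporter units expressing chimeric NR-Gal4 protein; reporter mRNA measured 24 h after dosing by RT-PCR, 6-FAM labelling and capillary electrophoresis. Gain-of-signal fitted relative to DMSO baseline.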

[11] = BSK_3C_TissueFactor: BioMAP Diversity Plus: 3C Assay for Tissue Factor Biomarker Activity (AID 2282997); conditions: BioMAP 3C HUVEC, tissue factor biomarker readout; actives raise or lower the signal
Method in brief: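 Values derive from bidirectional curve fitting against DMSO of Tissue Factor ELISA signals, taken 24 h after dosing primary human umbilical vein endothelial cells.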

[12] = BSK_3C_uPAR: BioMAP Diversity Plus: 3C Assay for Urokinase-type plasminogen activator receptor (uPAR) Biomarker Activity (AID 2282998); conditions: BioMAP 3C HUVEC, uPAR biomarker ELISA; actives raise or lower the signal
Method in brief: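 Primary human umbilical vein endothelial cells, 3C system; surface uPAR measured by ELISA 24 h after dosing. Cytotoxicity via SRB total protein in parallel cultures; bidirectional fit against DMSO.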

[13] = BSK_4H_Eotaxin3: BioMAP Diversity Plus: 4H Assay for Eotaxin 3 Biomarker Activity (AID 2283000); conditions: primary human endothelial cells (HUVEC); actives raise or lower the signal
Method in brief: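 Endothelial primary cells (human umbilical vein) exposed to compound for 24 h. ELISA detection of Eotaxin-3.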

[14] = read-out: Intercellular Adhesion Molecule 1 (ICAM1), ICAM1 (gene 3383); experiment: BSK_3C_ICAM1: BioMAP Diversity Plus: 3C Assay for Intercellular Adhesion Molecule 1 (ICAM1) Biomarker Activity (AID 2283003); conditions: primary human endothelial cells (HUVEC); actives raise or lower the signal
Method in brief: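 HUVEC primary cells stimulated under 3C conditions; ICAM1 measured by ELISA 24 h after compound dosing. Curves fitted bidirectionally against the DMSO baseline. Overt cytotoxicity checked by SRB staining of parallel cultures.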

[15] = BSK_3C_Proliferation: Cell Proliferation Assessment in the BioMAP Diversity Plus: 3C Assay (AID 2283006); conditions: primary human endothelial cells (HUVEC);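 on AC50: potency may reflect either rise or fall in cell number versus DMSO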
Method in brief: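 Subconfluent HUVEC (3C system) cultured with chemical; relative cell number read at 48 h by sulforhodamine B total-protein staining (0.1% SRB after 10% TCA fixation, 560 nm). Bidirectional fit relative to DMSO.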

[16] = target: Nuclear receptor subfamily 1 group I member 2 (Homo sapiens) (UniProt O75469); experiment: ATG_PXR_TRANS: Attagene TRANS-FACTORIAL HepG2 Assay for human Pregnane X Receptor (PXR) (AID 2283008; active means hit-call score of the fitted dose curve at least 0.9, where 1 is the maximum)
Chain of Nuclear receptor subfamily 1 group I member 2 (Homo sapiens) (O75469 whole entry, looked up, the tested form may be a part): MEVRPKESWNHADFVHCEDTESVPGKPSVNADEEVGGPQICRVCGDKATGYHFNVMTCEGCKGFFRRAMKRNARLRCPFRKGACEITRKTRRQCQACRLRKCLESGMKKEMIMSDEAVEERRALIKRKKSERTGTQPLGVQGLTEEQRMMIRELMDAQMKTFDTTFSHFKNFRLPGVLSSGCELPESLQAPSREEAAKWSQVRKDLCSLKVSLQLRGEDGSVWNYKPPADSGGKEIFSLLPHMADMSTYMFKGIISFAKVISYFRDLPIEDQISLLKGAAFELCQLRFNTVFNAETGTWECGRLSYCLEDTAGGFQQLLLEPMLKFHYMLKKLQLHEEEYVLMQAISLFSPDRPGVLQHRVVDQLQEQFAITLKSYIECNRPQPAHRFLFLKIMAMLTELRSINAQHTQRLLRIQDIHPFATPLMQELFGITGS
Method in brief: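 HepG2 cells transiently transfected with multiple reporter units, here a PXR-GAL4 chimera driving a GAL4-UAS reporter; 24 h compound exposure. Reporter mRNA measured by RT-PCR, FAM labelling and capillary electrophoresis; gain of signal fitted against DMSO baseline.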

[17] = ATG_Oct_MLP_CIS: Attagene CIS-FACTORIAL HepG2 Assay for human Octamer-Binding Transcription Factor (Oct) (AID 2282993); conditions: HepG2 Attagene cis-factorial Oct reporter, mRNA; actives raise or lower the signal
Method in brief: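 HepG2 cells transiently transfected with cis-element-driven reporter transcription units (endogenous TF activity); 24 h compound exposure. Reporter mRNA quantified by RT-PCR, 6-FAM labelling, HpaI digestion and capillary electrophoresis; bidirectional fit versus DMSO baseline.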

[18] = target: human RAR-related Orphan Receptor gamma (RORg), RORC (gene 6097) (UniProt P51449); experiment: ATG_RORg_TRANS: Attagene TRANS-FACTORIAL HepG2 Assay for human RAR-related Orphan Receptor gamma (RORg) (AID 2283011; active means hit-call score of the fitted dose curve at least 0.9, where 1 is the maximum)
Chain of human RAR-related Orphan Receptor gamma (RORg), RORC (gene 6097) (P51449 whole entry, looked up, the tested form may be a part): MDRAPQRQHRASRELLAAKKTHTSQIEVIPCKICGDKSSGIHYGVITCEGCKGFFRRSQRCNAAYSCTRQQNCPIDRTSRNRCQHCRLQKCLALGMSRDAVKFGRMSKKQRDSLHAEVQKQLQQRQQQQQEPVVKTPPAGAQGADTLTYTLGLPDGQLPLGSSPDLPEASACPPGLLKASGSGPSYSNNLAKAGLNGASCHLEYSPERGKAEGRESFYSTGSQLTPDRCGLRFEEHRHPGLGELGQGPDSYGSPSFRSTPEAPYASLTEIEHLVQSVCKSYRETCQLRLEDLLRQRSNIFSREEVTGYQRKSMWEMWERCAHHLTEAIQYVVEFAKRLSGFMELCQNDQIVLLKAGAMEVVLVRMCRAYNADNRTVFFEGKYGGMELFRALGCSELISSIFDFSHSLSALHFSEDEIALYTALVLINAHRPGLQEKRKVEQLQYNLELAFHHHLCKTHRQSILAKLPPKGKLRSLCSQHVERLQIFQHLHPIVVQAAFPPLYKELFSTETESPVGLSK
Method in brief: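 Activity is scored as increase in GAL4-UAS reporter mRNA over DMSO, detected by fluorescent RT-PCR and capillary electrophoresis in HepG2 cells transiently expressing a RORg-Gal4 chimera, 24 h after dosing.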

[19] = BSK_3C_VCAM1: BioMAP Diversity Plus: 3C Assay for Vascular cell adhesion molecule 1 (VCAM1) Biomarker Activity (AID 2282999); conditions: BioMAP 3C HUVEC, VCAM1 ELISA, cytokine-stimulated; actives raise or lower the signal
Method in brief: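 Endothelial cells from human umbilical vein are treated with test chemical. At 24 h, VCAM-1 is measured by ELISA, and responses in either direction are fitted relative to DMSO.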

Measured: AC50

COc1ccc([N+](=O)[O-])cc1O
inactive: [1] | [2] | [3] | [4] | [5] | [6] | [7] | [8] | [9] | [10]

Cc1cccc(OP(=O)(Oc2cccc(C)c2)Oc2cccc(C)c2)c1
active: [3] 21.9 µM | [15] 8.53 µM | [8] 13.9 µM | [16] 0.521 µM
inactive: [1] | [2] | [4] | [11] | [12] | [13] | [6] | [14]

CC(C)(c1ccccc1)c1cc(-n2nc3ccccc3n2)c(O)c(C(C)(C)c2ccccc2)c1
inactive: [1] | [2] | [3] | [17] | [4] | [6] | [16] | [9] | [18]

O=C(NC(=O)c1c(F)cccc1F)Nc1ccc(Cl)cc1
active: [8] 0.636 µM
inactive: [1] | [2] | [3] | [17] | [16]

ClCc1ccccc1CCl
active: [1] 33.4 µM | [2] 25.1 µM | [3] 8.19 µM | [17] 21.2 µM | [4] 50.7 µM | [8] 2.49 µM
inactive: [16] | [18]

CC[N+](CC)(CC)CC
inactive: [1] | [2] | [3] | [17] | [5] | [8]

[Cl][Sn]([c]1ccccc1)([c]1ccccc1)[c]1ccccc1
active: [1] 1.4 µM | [2] 0.232 µM | [3] 0.0785 µM | [4] 0.167 µM | [11] 0.297 µM | [12] 0.141 µM | [19] 0.177 µM | [13] 0.0985 µM | [6] 0.249 µM | [14] 0.318 µM | [15] 0.0518 µM | [8] 0.0464 µM

CC(C)O.CC(C)O.OCCN(CCO)CCO.OCCN(CCO)CCO.[Ti]
not listed: [4] | [6] | [7] | [8] | [9] | [10] | [18]
inactive: all other assays above

CCCSP(=S)(OCC)Oc1ccc(Cl)cc1Cl (configuration not stated)
active: [3] 13.3 µM | [8] 24.3 µM | [16] 2.51 µM
inactive: [1] | [2] | [17] | [5] | [6] | [10]

CCOP(=S)(OCC)Oc1ccc(Cl)cc1Cl
inactive: [1] | [2] | [17] | [4] | [6] | [8] | [18]
active: [3] 43.7 µM

O=NN1CCCCCCC1
inactive: [1] | [2] | [17] | [4] | [8] | [16]
active: [3] 114 µM

CCOP(=O)(OCC)OC(=CCl)c1ccc(Cl)cc1Cl
inactive: [1] | [2] | [4] | [19] | [6] | [14]
active: [3] 7.84 µM | [11] 20 µM | [12] 31.5 µM | [13] 30.9 µM | [15] 28.9 µM | [8] 27.4 µM | [16] 0.62 µM
